{
  "source": "PubChem BioAssay AID1794835",
  "about": "(Parasite Biology Lab, Institute for Biomedicine and …, 2023)",
  "experiment": "anti-Giardia activity of synthetic compounds – Compounds Australia Scaffold Library subset, 24/48 h, primary screen (AID 1794835);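 on inhibition: 0% = parasite counts in DMSO vehicle wells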",
  "details": "Giardia lamblia BRIS/91/HEPU/1279 trophozoite counts, imaging, at 10 µM",
  "key": {"[1]": {"details": "measured here: growth inhibition at 24 h, stronger effect = higher value"}},
  "note": "The whole screen tested about 2,500 compounds, of which about 45 (2%) were called active. No stated cut-off is given here; in the data, active means inhibition mostly above about 45% (no sharp cut-off); inactive means mostly below about 37%. The sample as a whole holds a higher share of actives than the screen did.",
  "data": [
    {"smiles": "CC(=O)Nc1ccc([N+](=O)[O-])c2nonc12", "values": [
      {"measurement": "inhibition", "setting": "stronger effect = higher value", "value": "63.4% (active)"},
      {"measurement": "inhibition", "setting": "[1]", "value": 45, "unit": "%"}
    ]},
    {"smiles": "CCc1ccc(NC(=O)[C@@H]2c3cc(OC)c(OC)cc3C(=O)N3CCCC[C@@H]23)cc1", "values": [
      {"measurement": "inhibition", "setting": "stronger effect = higher value", "value": "28.1% (inactive)"}
    ]},
    {"smiles": "Cc1nn(C)c(C)c1CC(=O)N1CCC(N2CCCC2)C1", "note": "(stereo unspecified)", "values": [
      {"measurement": "inhibition", "value": "inactive"}
    ]},
    {"smiles": "CSc1ccc(C2NCc3ccccc3-n3cccc32)cc1", "note": "(stereo unspecified)", "values": [
      {"measurement": "inhibition", "setting": "stronger effect = higher value", "value": "3.9% (inactive)"},
      {"measurement": "inhibition", "setting": "[1]", "value": 18.8, "unit": "%"}
    ]},
    {"smiles": "COc1ccc(C2c3cccn3-c3ccccc3CN2C(=O)CCC(=O)NC2CCCCC2)cc1", "note": "(stereo unspecified)", "values": [
      {"measurement": "inhibition", "value": "inactive"}
    ]},
    {"smiles": "O=[N+]([O-])c1ccc(N2CCC(c3ncc[nH]3)CC2)c2ccncc12", "values": [
      {"measurement": "inhibition", "setting": "stronger effect = higher value", "value": "88.1% (active)"},
      {"measurement": "inhibition", "setting": "[1]", "value": 64.1, "unit": "%"}
    ]},
    {"smiles": "Cc1cccc(NC(=O)CN2CC(c3ccccc3)CC2=O)c1", "note": "(stereo unspecified)", "values": [
      {"measurement": "inhibition", "setting": "stronger effect = higher value", "value": "10.4% (inactive)"},
      {"measurement": "inhibition", "setting": "[1]", "value": 2.3, "unit": "%"}
    ]},
    {"smiles": "CC(=O)N1N=C2C3CCN(CC3)[C@@H]2[C@@H]1c1cccc2ccccc12", "values": [
      {"measurement": "outcome", "value": "inactive"},
      {"measurement": "inhibition", "setting": "[1]", "value": 4.2, "unit": "%"}
    ]},
    {"smiles": "Cc1ccc2c(C3CCNCC3)c[nH]c2c1", "values": [
      {"measurement": "inhibition", "value": "inactive"}
    ]},
    {"smiles": "Cc1cccc(OCC(=O)N2CCN(Cc3nnsc3Cl)CC2)c1C", "values": [
      {"measurement": "inhibition", "setting": "stronger effect = higher value", "value": "35.2% (inactive)"},
      {"measurement": "inhibition", "setting": "[1]", "value": 20.5, "unit": "%"}
    ]}
  ]
}
